Screening data as filed in PubChem.
A selection: hits, their analogues and other compounds. The true share with any hit is near 7.9%.
HCV inh: HCV inhibition; AID 651820; hit rate 3.4% among 340,000; Potency, µM (series often up to 41.8 µM), without a hit: at the highest dose activity change, negative = inhibition, hits mostly inhibitors; Huh7.5.1 HCVcc-Cre infection, luciferase reporter, 44 h; active = well fitted inhibition curve with a large enough effect; inconclusive = small, poorly fitted or top-dose-only effect, or another doubt; inactive = no such curve, though single readings can be large or run the other way; note: potency is the fitted concentration of half-maximal effect
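Luciferase read-out (15 sec integration) after a 15 min room-temperature substrate step quantifies HCVcc-Cre infection. Cells, 1,000 per well, had compound added 4 h post-plating, then virus at ~0.5 moi, and were cultured 44 h.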
HCMV antiviral: blocks human cytomegalovirus replication. hit rate 4.5% among 410,000. activity change, negative = inhibition, % at 57.5 µM. HFF cells, HCMV-luciferase reporter, 72 h; active compounds read low; in the data active = activity change below about -60%; inconclusive = no clear call, values can overlap the other calls; inactive = above about -39%
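Luciferase read-out from HCMV-luciferase-infected HFFs (MOI 1 PFU/cell) 72 h post infection at 37C; compounds added after 16 h cell attachment; activity normalized between buffer-only basal and Salinomycin (10uM) inhibitor controls.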
FMDV inh: blocks foot and mouth disease virus. hit rate 1.2% among 410,000. FMDV antiviral cell-based qHTS. Potency, µM (highest dose often 57.9 µM), inactives show at the highest dose activity change, negative = inhibition, most hits filed as inhibitors; calls by dose curve; tested in HEK293T cells; note: read-out not given here; potency is the fitted concentration of half-maximal effect; nearly all actives have a fitted effect of over 45% in size
MARV entry inh: blocks Marburg virus binding to or entry into cells; Potency, µM (doses to about 37.8 µM), inactives show at the top dose activity change, negative = inhibition, hits mostly inhibitors; Marburg virus pseudotyped entry inhibition, cell reporter; hit rate 1.8% among 300,000; calls by dose curve; tested in HEK293 cells; note: potency is the fitted concentration of half-maximal effect
LASV entry inh: inhibitors of Lassa virus binding or cell entry; Potency, µM (highest dose often 37.9 µM), for the others: at the top dose activity change, negative = inhibition, hits mostly inhibitors; hit rate 1.2% among 300,000; Lassa virus pseudotype entry inhibition, cell reporter; calls by dose curve; tested in HEK293 cells; note: potency is the fitted concentration of half-maximal effect; nearly all actives have a fitted effect of over 50% in size
Starred values were filed as active, the others as inactive; ? = inconclusive; nt = not tested or not shown; [ ] = dose if it differs, or a comment. % is set by controls: 0 for no effect and ±100 for the full control effect.

SMILES	HCV inh	HCMV antiviral	FMDV inh	MARV entry inh	LASV entry inh
Cc1cc(C)cc(OCC(=O)Nc2cccc3cccnc23)c1	nt	12	-18%	-4%[46.1 µM]	17%[46.1 µM]
COc1cc(C2C(C(=O)Nc3ccc(C)cc3C)=C(C)Nc3nc(SCc4ccccc4)nn32)cc(OC)c1OC (stereo not given)	nt	-74*	-2%	4%[46.1 µM]	-32%[46.1 µM]
CC(C)NC(=O)C1CCC(Cn2c(=O)c3sccc3n(CC(=O)NCc3ccccc3)c2=O)CC1 (stereo not given)	nt	20	-3%	nt	?
CCC[C@H]1[C@H](NCc2cccs2)CC[C@@]23CCCN2C(=O)CCC[C@@H]13	nt	6	nt	nt	nt
CCCCN(C)C(=O)c1cc2cc3ccc(OC)cc3nc2s1	11µM*	50	-51%	10µM*	?
COc1ccc(Cl)cc1NC(=O)CNc1ccccc1CN(C)C1CCCCC1	-28%	3	?	2.5µM*	?
COc1cc(CNc2ccc(N3CCN(C(C)=O)CC3)cc2)ccc1OCc1ccc(F)cc1	1%	-73*	-16%	?	-7%
O=C(CCCN1C(=O)/C(=C/c2ccc(F)cc2)SC1=S)NC1CCS(=O)(=O)C1 (stereo not given)	-7%	-72*	2%	nt	nt
NC1=NC[C@H](CC2CCCCC2)N1CCc1cc(C(F)(F)F)cc(C(F)(F)F)c1	7%	-100*	?	nt	nt
O=c1[nH]c(=O)n(C2CC(O)C(CO)O2)cc1I (stereo not given)	16%	-6	-2%	19%	19%[46.1 µM]
COc1ccc(/C=N\NC(=O)c2cc(O)c(O)c(O)c2)cc1COc1ccc(C(=O)OCC(C)C)cc1	5.6µM*	0	13%	nt	nt
O=c1c(-c2ccc(Cl)cc2)nc2cnc(N3CCNCC3)nc2n1CCc1ccccc1	nt	nt	-12%	nt	nt
O=[N+]([O-])c1ccc(N/N=C/c2ccc(O)c(O)c2O)c(S(=O)(=O)N2CCOCC2)c1	?	-23	?	-29%[46.1 µM]	-5%
O=C(/C=C/c1cccs1)N1CCc2ccccc21	-4%	72	-63%	8.2µM*	?
CN(C)c1cc[n+](CC(=O)N2c3ccccc3Sc3ccccc32)cc1	-23%	-84*	-21%	-19%	-19%
O=C1NC(=S)N/C1=C/c1cc2c(cc1[N+](=O)[O-])OCO2	-4%	-80*	-20%	nt	nt
Cc1ccc(C2=CC(=O)N(CCN)C2)cc1	nt	32	nt	nt	nt
Cc1cccc2cc(CN(C(=O)c3ccc(C(F)(F)F)cc3)C3CC3)c(N3CCC(O)CC3)nc12	nt	nt	-11%	nt	nt
CCOC(=O)c1nn(-c2cccc(OC)c2)c2nc(Nc3ccccc3)cc(=O)n12	11µM*	22	-29%	16%	-7%
O=C(c1ccc2c(c1)N(Cc1cccc(Cl)c1)C(=O)c1ccccc1S2(=O)=O)N1CCCCCC1	nt	-65*	3%	nt	?
Cc1cccc(Nc2nc(N)c([N+](=O)[O-])c(NCc3ccco3)n2)c1	?	16	?	?	2%
COC(=O)C1=C(C)N(Cc2ccccc2)C(=NCc2ccc(OC)cc2)NC1c1cccc(F)c1 (stereo not given)	nt	nt	nt	-1%[14.2 µM]	nt
COCC1=Cc2cc3c(cc2C(C(C(=O)OC)C(=O)OC)N1C(=O)OC)OCO3 (stereo not given)	nt	nt	nt	-18%[14.2 µM]	nt
CCCCCCC[N+](CC)(CC)CCCCc1ccc(Cl)cc1	?	-101*	18µM*	nt	nt
Cc1ccc(CNC(=O)c2ccc3c(c2)nc2n3CCCC2)cc1	nt	-3	62%	nt	?
SMILES	HCV inh	HCMV antiviral	FMDV inh	MARV entry inh	LASV entry inh
FC(F)(F)c1cc(NC(=S)Nc2ccc3ccccc3c2)cc(C(F)(F)F)c1	nt	nt	nt	-8%[14.2 µM]	nt
COc1cc(NC(=O)CCc2c(C)nc3cc(-c4ccccc4)nn3c2C)cc(OC)c1OC	nt	-104*	-22%	-12%[46.1 µM]	14%[46.1 µM]
N#Cc1nc(Cc2ccccc2)oc1N1CCC(Cc2ccccc2)CC1	-30%	2	-5%	-18%	7.1µM*
COc1ccc(S(=O)(=O)NCCc2sc(C)nc2C)cc1F	nt	-25	12%	nt	-13%[46.1 µM]
COc1cc(C(=O)Nc2ccc(NC(=O)c3ccc(Br)cc3)cc2)cc(OC)c1OC	nt	0	6%	nt	5%[46.1 µM]
CC1CCN(S(=O)(=O)c2ccc3[nH]cc(C(=O)NCc4ccc(F)cc4)c(=O)c3c2)CC1	nt	12	-9%	nt	?
COc1ccc(C(=O)Cn2c(C(=O)/C=C/c3ccccc3)nc3ccccc32)cc1	?	11	8.9µM*	?	?
